Assay results: PubChem BioAssay (EPA / NIEHS)
Activity calls are given as the source filed them. Rule for the calls: active = hit-call score of the fitted dose curve at least 0.9, where 1 is the maximum; inactive = score below 0.9.

Legend:
Details in all cases: mRNA level, 48 h; actives raise or lower the signal
[1] = read-out: Cytochrome P450 (CYP2B6), CYP2B6 (gene 1555); assay: LTEA_HepaRG_CYP2B6: Life Technologies and Expression Analysis (LTEA) Assay for Cytochrome P450 (CYP2B6) using HepaRG (AID 2283481)
Procedure, shortened: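 Differentiated human HepaRG cells in serum-free induction medium, dosed in duplicate for 48 h over 8 half-log concentrations topping at 100 uM (0.5% DMSO). CYP2B6 mRNA measured by TaqMan qRT-PCR, normalized to ACTB, GAPDH, POLR2A; bidirectional fit versus DMSO.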

[2] = read-out: Cytochrome P450 2C19 (Homo sapiens) (UniProt P33261); assay: LTEA_HepaRG_CYP2C19: Life Technologies and Expression Analysis (LTEA) Assay for CYP2C19 using HepaRG (AID 2283482)
Procedure, shortened: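 Differentiated HepaRG cells in serum-free induction medium exposed 48 h in duplicate, 8 concentrations from 100 uM by half-log steps in 0.5% DMSO. CYP2C19 mRNA measured by TaqMan qRT-PCR, normalized to ACTB, GAPDH, POLR2A. Bidirectional fit versus DMSO.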

CYP2C8 (gene 1558) = assay: LTEA_HepaRG_CYP2C8: Life Technologies and Expression Analysis (LTEA) Assay for CYP2C8 using HepaRG (AID 2283483)
Procedure, shortened: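 Differentiated HepaRG cells in serum-free induction medium exposed 48 h in duplicate to 8 half-log concentrations from 100 uM in 0.5% DMSO. CYP2C8 mRNA by qRT-PCR normalized to ACTB, GAPDH, POLR2A; bidirectional fit versus DMSO.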

CYP2C9 (gene 1559) = assay: LTEA_HepaRG_CYP2C9: Life Technologies and Expression Analysis (LTEA) Assay for CYP2C9 using HepaRG (AID 2283484)
Procedure, shortened: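 Differentiated human HepaRG cells in serum-free induction medium were exposed 48 h to chemicals in 8-point half-log series from 100 uM (0.5% DMSO), in duplicate. CYP2C9 mRNA was measured by qRT-PCR, normalized to ACTB/GAPDH/POLR2A, with bidirectional fitting versus DMSO.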

CYP2E1 (gene 1571) = assay: LTEA_HepaRG_CYP2E1: Life Technologies and Expression Analysis (LTEA) Assay for CYP2E1 using HepaRG (AID 2283485)
Procedure, shortened: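 HepaRG cells in serum-free induction medium exposed 48 h to test chemicals, 8 half-log concentrations up to 100 uM in 0.5% DMSO, duplicate. CYP2E1 mRNA by qRT-PCR, normalized to ACTB, GAPDH, POLR2A; bidirectional fit versus DMSO.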

CYP4A11 (gene 1579) = assay: LTEA_HepaRG_CYP4A11: Life Technologies and Expression Analysis (LTEA) Assay for CYP4A11 using HepaRG (AID 2283486)
Procedure, shortened: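 Differentiated HepaRG cells, 48 h after plating, exposed in duplicate for 48 h to 8 half-log concentrations up to 100 uM in 0.5% DMSO in serum-free induction medium. CYP4A11 mRNA measured by TaqMan qRT-PCR, normalized to ACTB, GAPDH and POLR2A.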

[3] = read-out: Cytochrome P450 3A4 (Homo sapiens) (UniProt P08684); assay: LTEA_HepaRG_CYP3A4: Life Technologies and Expression Analysis (LTEA) Assay for CYP3A4 using HepaRG (AID 2283487)
Procedure, shortened: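 In a human hepatic line (HepaRG), duplicate wells were treated 48 h with up to 100 uM chemical in half-log dilutions. Endpoint: CYP3A4 mRNA induction or loss relative to 0.5% DMSO vehicle, by qRT-PCR.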

[4] = read-out: DNA damage-inducible transcript 3 (DDIT3), DDIT3 (gene 1649); assay: LTEA_HepaRG_DDIT3: Life Technologies and Expression Analysis (LTEA) Assay for DNA damage-inducible transcript 3 (DDIT3) using HepaRG (AID 2283488)
Procedure, shortened: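 Differentiated human HepaRG cells in serum-free induction medium were exposed in duplicate for 48 h to 8 concentrations (top 100 uM, half-log steps, 0.5% DMSO). DDIT3 mRNA measured by TaqMan qRT-PCR, normalized to ACTB/GAPDH/POLR2A; bidirectional fit versus DMSO.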

[5] = read-out: Pro-epidermal growth factor (Homo sapiens) (UniProt P01133); assay: LTEA_HepaRG_EGF: Life Technologies and Expression Analysis (LTEA) Assay for Epidermal growth factor (EGF) using HepaRG (AID 2283489)
Procedure, shortened: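 HepaRG cells (~100,000/well, 48 h pre-culture) exposed in duplicate for 48 h in serum-free induction medium to 8 half-log concentrations up to 100 uM in 0.5% DMSO. EGF mRNA by qRT-PCR, normalized to ACTB/GAPDH/POLR2A; bidirectional fit versus DMSO.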

[6] = read-out: Early growth response protein 1 (EGR1) transcription factor, EGR1 (gene 1958); assay: LTEA_HepaRG_EGR1: Life Technologies and Expression Analysis (LTEA) Assay for Early growth response protein 1 (EGR1) transcription factor using HepaRG (AID 2283490)
Procedure, shortened: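 Differentiated HepaRG cells in serum-free induction medium exposed 48 hours, duplicate, to 8 half-log concentrations up to 100 uM in 0.5% DMSO. EGR1 mRNA measured by TaqMan qRT-PCR, normalized to ACTB, GAPDH, POLR2A; bidirectional fit versus DMSO.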

[7] = read-out: Ezrin (EZR), EZR (gene 7430); assay: LTEA_HepaRG_EZR: Life Technologies and Expression Analysis (LTEA) Assay for Ezrin (EZR) using HepaRG (AID 2283491)
Procedure, shortened: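 Gain or loss of EZR mRNA is scored relative to 0.5% DMSO in human HepaRG cultures treated 48 h with test chemicals in duplicate, eight half-log concentrations from 100 uM.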

[8] = read-out: Cytochrome P450 3A7 (Homo sapiens) (UniProt P24462); assay: LTEA_HepaRG_CYP3A7: Life Technologies and Expression Analysis (LTEA) Assay for CYP3A7 using HepaRG (AID 2283492)
Procedure, shortened: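 Differentiated HepaRG cells in serum-free induction medium exposed 48 h in duplicate to 8-point half-log series from 100 uM top in 0.5% DMSO. CYP3A7 mRNA by qRT-PCR, normalized to ACTB/GAPDH/POLR2A, bidirectional fit versus DMSO.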

CYP3A5 (gene 1577) = assay: LTEA_HepaRG_CYP3A5: Life Technologies and Expression Analysis (LTEA) Assay for CYP3A5 using HepaRG (AID 2283493)
Procedure, shortened: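 Differentiated HepaRG cells in serum-free induction medium were dosed 48 h with test chemicals (8-point half-log series, top 100 uM, 0.5% DMSO, duplicate). CYP3A5 mRNA measured by qRT-PCR, normalized to ACTB, GAPDH, POLR2A; bidirectional fit versus DMSO.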

[9] = read-out: Fatty Acid-Binding Protein 1 (FABP1), FABP1 (gene 2168); assay: LTEA_HepaRG_FABP1: Life Technologies and Expression Analysis (LTEA) Assay for Fatty Acid-Binding Protein 1 (FABP1) using HepaRG (AID 2283494)
Procedure, shortened: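 Differentiated human HepaRG cells exposed 48 h in serum-free induction medium to eight half-log concentrations up to 100 uM (0.5% DMSO), duplicate. FABP1 mRNA by qRT-PCR, normalised to ACTB, GAPDH, POLR2A; bidirectional fitting against DMSO.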

[10] = read-out: Cytochrome P450 4A22 (Homo sapiens) (UniProt Q5TCH4); assay: LTEA_HepaRG_CYP4A22: Life Technologies and Expression Analysis (LTEA) Assay for Cytochrome P450 4A22 (CYP4A22) using HepaRG (AID 2283495)
Procedure, shortened: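 Differentiated HepaRG cells in serum-free induction medium exposed 48 h in duplicate to eight half-log concentrations up to 100 uM in 0.5% DMSO. CYP4A22 mRNA quantified by TaqMan qRT-PCR, normalized to ACTB, GAPDH and POLR2A; bidirectional fit versus DMSO.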

[11] = read-out: Cytochrome P450 7A1 (Homo sapiens) (UniProt P22680); assay: LTEA_HepaRG_CYP7A1: Life Technologies and Expression Analysis (LTEA) Assay for Cytochrome P450 7A1 (CYP7A1) using HepaRG (AID 2283496)
Procedure, shortened: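 Gene expression endpoint in human HepaRG liver cells treated for 48 h with test chemicals (up to 100 uM, 0.5% DMSO). Values come from bidirectional concentration-response fitting versus DMSO.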

[12] = read-out: Glutathione S-Transferase (GSTA2), GSTA2 (gene 2939); assay: LTEA_HepaRG_GSTA2: Life Technologies and Expression Analysis (LTEA) Assay for Glutathione S-Transferase (GSTA2) using HepaRG (AID 2283497)
Procedure, shortened: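 Differentiated human HepaRG cells were exposed in duplicate for 48 h in serum-free induction medium, 8 points from 100 uM top in half-log steps, 0.5% DMSO. GSTA2 mRNA was measured by TaqMan qRT-PCR, normalized to ACTB, GAPDH and POLR2A; bidirectional fit versus DMSO.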

[13] = read-out: Glutamate-cysteine ligase catalytic (GCLC), GCLC (gene 2729); assay: LTEA_HepaRG_GCLC: Life Technologies and Expression Analysis (LTEA) Assay for Glutamate-cysteine ligase catalytic (GCLC) using HepaRG (AID 2283498)
Procedure, shortened: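 Differentiated HepaRG cells exposed 48 h in serum-free induction medium, eight-point half-log series topping at 100 uM in 0.5% DMSO, duplicates. GCLC mRNA by qRT-PCR normalized to ACTB, GAPDH and POLR2A, fitted bidirectionally versus DMSO.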

[14] = read-out: growth arrest and DNA damage 45 (GADD45G), GADD45G (gene 10912); assay: LTEA_HepaRG_GADD45G: Life Technologies and Expression Analysis (LTEA) Assay for growth arrest and DNA damage 45 (GADD45G) using HepaRG (AID 2283499)
Procedure, shortened: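 Differentiated human HepaRG cells, 48 h post-plating, exposed 48 h in serum-free induction medium to 8 half-log concentrations (top 100 uM, 0.5% DMSO) in duplicate. GADD45G mRNA measured by Fluidigm TaqMan qRT-PCR, normalized to ACTB, GAPDH, POLR2A; bidirectional fit versus DMSO.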

[15] = read-out: Glutamate-cysteine ligase regulatory (GCLM), GCLM (gene 2730); assay: LTEA_HepaRG_GCLM: Life Technologies and Expression Analysis (LTEA) Assay for Glutamate-cysteine ligase regulatory (GCLM) using HepaRG (AID 2283500)
Procedure, shortened: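 Differentiated human HepaRG cells exposed 48 h in serum-free induction medium to 8-point half-log concentrations (top 100 uM, 0.5% DMSO), in duplicate. GCLM mRNA quantified by qRT-PCR, normalized to ACTB, GAPDH, POLR2A; bidirectional fitting versus DMSO.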

Measured: AC50

Cytochrome P450 3A4 (Homo sapiens), sequence (P08684 whole entry, looked up): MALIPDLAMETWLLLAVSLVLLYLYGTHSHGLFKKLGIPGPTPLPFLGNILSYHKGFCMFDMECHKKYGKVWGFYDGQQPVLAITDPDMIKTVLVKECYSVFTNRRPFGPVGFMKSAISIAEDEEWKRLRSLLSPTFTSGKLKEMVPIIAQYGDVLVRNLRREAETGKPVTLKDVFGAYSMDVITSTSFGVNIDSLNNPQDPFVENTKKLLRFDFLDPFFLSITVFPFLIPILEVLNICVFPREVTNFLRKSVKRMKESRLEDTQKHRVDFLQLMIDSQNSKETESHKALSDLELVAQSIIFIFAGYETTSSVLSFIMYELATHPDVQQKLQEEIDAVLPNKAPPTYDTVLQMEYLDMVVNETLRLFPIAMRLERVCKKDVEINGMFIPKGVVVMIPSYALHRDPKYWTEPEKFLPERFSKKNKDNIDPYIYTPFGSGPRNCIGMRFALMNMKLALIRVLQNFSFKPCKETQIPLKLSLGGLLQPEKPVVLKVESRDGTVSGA
Cytochrome P450 3A7 (Homo sapiens), sequence (P24462 whole entry, looked up): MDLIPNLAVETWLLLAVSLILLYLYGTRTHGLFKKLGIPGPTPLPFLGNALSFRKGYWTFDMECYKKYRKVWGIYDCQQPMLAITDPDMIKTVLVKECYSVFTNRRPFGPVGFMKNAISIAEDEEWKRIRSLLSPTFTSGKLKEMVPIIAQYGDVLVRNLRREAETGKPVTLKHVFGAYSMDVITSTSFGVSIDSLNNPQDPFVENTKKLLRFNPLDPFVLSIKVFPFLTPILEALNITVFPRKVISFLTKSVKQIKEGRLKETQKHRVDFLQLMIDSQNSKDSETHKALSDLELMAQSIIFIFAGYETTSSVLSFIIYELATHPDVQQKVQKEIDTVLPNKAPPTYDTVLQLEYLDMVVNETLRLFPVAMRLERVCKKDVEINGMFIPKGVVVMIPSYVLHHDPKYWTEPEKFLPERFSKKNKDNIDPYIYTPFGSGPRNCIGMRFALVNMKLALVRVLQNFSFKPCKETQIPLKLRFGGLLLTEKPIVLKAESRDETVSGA
Cytochrome P450 2C19 (Homo sapiens), sequence (P33261 whole entry, looked up): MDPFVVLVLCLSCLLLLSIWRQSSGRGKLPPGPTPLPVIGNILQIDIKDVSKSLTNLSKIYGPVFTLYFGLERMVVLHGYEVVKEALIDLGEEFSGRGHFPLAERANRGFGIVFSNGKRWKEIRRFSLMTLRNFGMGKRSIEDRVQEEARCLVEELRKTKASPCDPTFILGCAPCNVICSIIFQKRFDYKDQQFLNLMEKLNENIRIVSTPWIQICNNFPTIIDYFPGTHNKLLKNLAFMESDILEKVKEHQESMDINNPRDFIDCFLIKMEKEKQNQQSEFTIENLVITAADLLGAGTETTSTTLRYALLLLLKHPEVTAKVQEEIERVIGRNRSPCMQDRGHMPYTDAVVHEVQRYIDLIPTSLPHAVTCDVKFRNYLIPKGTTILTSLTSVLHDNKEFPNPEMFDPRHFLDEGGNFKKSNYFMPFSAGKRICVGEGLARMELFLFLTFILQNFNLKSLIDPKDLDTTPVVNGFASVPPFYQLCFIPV

CC1=C(C(=O)Nc2ccccc2)SCCO1
active: [1] 45 µM | CYP2E1 (gene 1571) 74.5 µM | [9] 50 µM | [11] 35.7 µM | [14] 61.8 µM
inactive: [2] | CYP2C8 (gene 1558) | CYP2C9 (gene 1559) | CYP4A11 (gene 1579) | [3] | [4] | [5] | [6] | [7] | [8] | CYP3A5 (gene 1577) | [10] | [12] | [13] | [15]

CCCCNC(=O)OCC#CI
inactive: CYP2E1 (gene 1571) | CYP4A11 (gene 1579) | [3] | [4] | [5] | [6] | [7] | CYP3A5 (gene 1577) | [10] | [14] | [15]
active: [1] 30.6 µM | [2] 50 µM | CYP2C8 (gene 1558) 50 µM | CYP2C9 (gene 1559) 21.5 µM | [8] 50 µM | [9] 50 µM | [11] 50 µM | [12] 9.92 µM | [13] 0.00766 µM
